PubChem BioAssay (NCATS)
Inconclusive results are not listed. The source made the active and inactive calls. Calls follow the shape of the dose curve; as a rule, active = well fitted curve in the direction sought with a large enough effect; inconclusive = small, poorly fitted or top-dose-only effect, or another doubt; inactive = no such curve, though single readings can be large; an effect the other way counts as inactive or inconclusive.

How the values were obtained:
[1] = Quantitative High-Throughput drug screen in 47 multiple myeloma cell lines against the NCATS MIPE library collection: FR4_PLB cell viability assay (AID 1918924; also: nearly all actives have a fitted effect of over 35% in size)
Method in brief: (§1)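 Inhibition of cell viability is measured here. Each line was plated at 500 cells per well, treated with MIPE 4.0 drugs, kept 48 hours at 37C, then assayed for ATP content by CellTiter-Glo luminescence.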

[2] = Quantitative High-Throughput drug screen in 47 multiple myeloma cell lines against the NCATS MIPE library collection: Delta47_JCRB cell viability assay (AID 1918925; also: nearly all actives have a fitted effect of over 45% in size)
Method in brief: (§2)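 Relative luminescence from CellTiter-Glo served as the viability signal, referenced to DMSO-treated (100%) and cell-free medium (0%) controls. Treatment lasted 48 hours at 37C with 500 cells per well.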

[3] = Quantitative High-Throughput drug screen in 47 multiple myeloma cell lines against the NCATS MIPE library collection: EJM_DSMZ cell viability assay (AID 1918926; also: nearly all actives have a fitted effect of over 30% in size)
Method in brief: as §2

[4] = Quantitative High-Throughput drug screen in 47 multiple myeloma cell lines against the NCATS MIPE library collection: AMO1_DSMZ cell viability assay (AID 1918927; also: nearly all actives have a fitted effect of over 30% in size)
Method in brief: as §2

[5] = Quantitative High-Throughput drug screen in 47 multiple myeloma cell lines against the NCATS MIPE library collection: ARP1_JJKsccF8 cell viability assay (AID 1918928; also: nearly all actives have a fitted effect of over 40% in size)
Method in brief: (§3)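 Myeloma cells at 500 per well in 1536-well format treated with MIPE 4.0 library by pin transfer for 48 h at 37C, 5% CO2. Viability from ATP luminescence (CellTiter-Glo), normalized to DMSO (100%) and media-only (0%) wells.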

[6] = Quantitative High-Throughput drug screen in 47 multiple myeloma cell lines against the NCATS MIPE library collection: ARD_JJKsccE7 cell viability assay (AID 1918929)
Method in brief: as §2

[7] = Quantitative High-Throughput drug screen in 47 multiple myeloma cell lines against the NCATS MIPE library collection: Karpas620_DSMZ cell viability assay (AID 1918959); also: nearly all actives have a fitted effect of over 30% in size
Method in brief: as §1

[8] = Quantitative High-Throughput drug screen in 47 multiple myeloma cell lines against the NCATS MIPE library collection: KMM1_JCRB cell viability assay (AID 1918960); also: nearly all actives have a fitted effect of over 30% in size
Method in brief: as §3

[9] = Quantitative High-Throughput drug screen in 47 multiple myeloma cell lines against the NCATS MIPE library collection: Karpas417_ECACC cell viability assay (AID 1918961); conditions: Karpas417 myeloma viability, CellTiter-Glo ATP luminescence, 48 h; viability (% of DMSO): at 45.8 µM (top of the series)
Method in brief: (§4)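 qHTS of the MIPE 4.0 collection: 500 myeloma cells/well, 48 h drug exposure at 37C in 5% CO2, then CellTiter-Glo for 5 min at room temperature before luminescence reading.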

[10] = Quantitative High-Throughput drug screen in 47 multiple myeloma cell lines against the NCATS MIPE library collection: KHM11_PLB cell viability assay (AID 1918962); also: nearly all actives have a fitted effect of over 35% in size
Method in brief: as §1

[11] = Quantitative High-Throughput drug screen in 47 multiple myeloma cell lines against the NCATS MIPE library collection: JIM3_ECACC cell viability assay (AID 1918963; also: nearly all actives have a fitted effect of over 35% in size)
Method in brief: as §1

[12] = Quantitative High-Throughput drug screen in 47 multiple myeloma cell lines against the NCATS MIPE library collection: JIM1_ECACC cell viability assay (AID 1918964)
Method in brief: as §2

[13] = Quantitative High-Throughput drug screen in 47 multiple myeloma cell lines against the NCATS MIPE library collection: INA6_PLB cell viability assay (AID 1918965; also: nearly all actives have a fitted effect of over 55% in size)
Method in brief: as §4

[14] = Quantitative High-Throughput drug screen in 47 multiple myeloma cell lines against the NCATS MIPE library collection: H1112_PLB cell viability assay (AID 1918967; also: nearly all actives have a fitted effect of over 30% in size)
Method in brief: as §2

[15] = Quantitative High-Throughput drug screen in 47 multiple myeloma cell lines against the NCATS MIPE library collection: KMS27_JCRB cell viability assay (AID 1918970); also: nearly all actives have a fitted effect of over 30% in size
Method in brief: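 Viability inhibition screen, 48 h compound exposure, luminescent ATP read-out.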

[16] = Quantitative High-Throughput drug screen in 47 multiple myeloma cell lines against the NCATS MIPE library collection: KMS12BM_JCRB cell viability assay (AID 1918971); also: nearly all actives have a fitted effect of over 35% in size
Method in brief: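 Steps: seed 500 cells per well; pin-transfer MIPE 4.0 library; incubate 48 h at 37C, 5% CO2, humidified; add CellTiter-Glo, 5 min room temperature; read luminescence.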

[17] = Quantitative High-Throughput drug screen in 47 multiple myeloma cell lines against the NCATS MIPE library collection: KMS12PE_JCRB cell viability assay (AID 1918972); also: nearly all actives have a fitted effect of over 30% in size
Method in brief: as §4

[18] = Quantitative High-Throughput drug screen in 47 multiple myeloma cell lines against the NCATS MIPE library collection: KMS20_JCRB cell viability assay (AID 1918973); also: nearly all actives have a fitted effect of over 45% in size
Method in brief: as §2

[19] = Quantitative High-Throughput drug screen in 47 multiple myeloma cell lines against the NCATS MIPE library collection: JJN3_DSMZ cell viability assay (AID 1918966; also: nearly all actives have a fitted effect of over 50% in size)
Method in brief: as §2

[20] = Quantitative High-Throughput drug screen in 47 multiple myeloma cell lines against the NCATS MIPE library collection: Karpas25_ECACC cell viability assay (AID 1918968; also: nearly all actives have a fitted effect of over 35% in size)
Method in brief: as §2

Measured: Potency
Potency is read from the fitted curve at half-maximal effect.

Nc1ccccc1NC(=O)c1ccc(CNC(=O)OCc2cccnc2)cc1
active: [1] 2.96 µM | [2] 0.372 µM | [3] 3.72 µM | [4] 0.833 µM | [5] 1.32 µM | [6] 0.935 µM | [7] 2.64 µM | [8] 0.418 µM | [9] 0.469 µM | [10] 4.18 µM | [11] 2.96 µM | [12] 1.48 µM | [13] 0.418 µM | [14] 2.35 µM | [15] 0.526 µM | [16] 1.32 µM | [17] 0.743 µM | [18] 0.526 µM

OCCCNc1cc(-c2ccnc(Nc3cccc(Cl)c3)n2)ccn1
active: [1] 0.118 µM | [2] 0.0264 µM | [3] 0.118 µM | [4] 0.0743 µM | [5] 0.105 µM | [6] 0.0743 µM | [7] 0.0662 µM | [8] 0.0526 µM | [9] 0.0469 µM | [10] 0.0187 µM | [11] 0.0526 µM | [12] 0.0526 µM | [13] 0.0264 µM | [19] 0.0935 µM | [14] 0.059 µM | [20] 0.0418 µM | [15] 0.0418 µM | [16] 0.132 µM | [17] 0.0935 µM | [18] 0.0418 µM

CN1CC[C@@H](c2c(O)cc(O)c3c(=O)cc(-c4ccccc4Cl)oc23)[C@@H](O)C1
active: [1] 0.0332 µM | [2] 0.0662 µM | [3] 0.0743 µM | [4] 0.0264 µM | [5] 0.0833 µM | [6] 0.0469 µM | [7] 0.0935 µM | [8] 0.059 µM | [9] 0.0187 µM | [10] 0.0235 µM | [11] 0.0833 µM | [12] 0.0235 µM | [13] 0.0418 µM | [19] 0.0743 µM | [14] 0.132 µM | [20] 0.0833 µM | [15] 0.0935 µM | [16] 0.132 µM | [17] 0.132 µM | [18] 0.0833 µM

C=C1C(=CC=C2CCC[C@]3(C)[C@@H]([C@H](C)C=C[C@H](C)C(C)C)CC[C@@H]23)C[C@@H](O)C[C@@H]1O
active: [1] 5.9 µM | [2] 8.33 µM | [3] 0.59 µM | [4] 0.235 µM | [5] 1.66 µM | [6] 0.332 µM | [7] 1.48 µM | [8] 0.469 µM | [9] 0.118 µM | [10] 9.35 µM | [11] 7.43 µM | [12] 0.526 µM | [13] 1.48 µM | [19] 0.833 µM | [14] 2.35 µM | [20] 0.935 µM | [15] 0.118 µM | [16] 1.87 µM | [17] 0.662 µM

CN(c1ncccc1CNc1nc(Nc2ccc3c(c2)CC(=O)N3)ncc1C(F)(F)F)S(C)(=O)=O
active: [1] 5.9 µM | [2] 3.72 µM | [3] 8.33 µM | [4] 3.32 µM | [5] 9.35 µM | [6] 2.64 µM | [7] 1.48 µM | [8] 3.32 µM | [9] 1.87 µM | [10] 2.96 µM | [11] 5.9 µM | [12] 3.32 µM | [13] 2.64 µM | [19] 2.64 µM | [14] 5.9 µM | [20] 3.32 µM | [15] 2.64 µM | [16] 9.35 µM | [17] 8.33 µM | [18] 3.32 µM

C[C@@H](Oc1cc(-c2cnn(C3CCNCC3)c2)cnc1N)c1c(Cl)ccc(F)c1Cl
active: [1] 18.7 µM | [2] 2.09 µM | [3] 18.7 µM | [4] 18.7 µM | [5] 8.33 µM | [6] 11.8 µM | [7] 14.8 µM | [8] 13.2 µM | [9] 2.64 µM | [10] 3.72 µM | [11] 8.33 µM | [12] 3.72 µM | [13] 4.69 µM | [19] 8.33 µM | [14] 11.8 µM | [20] 2.35 µM | [15] 26.4 µM | [16] 16.6 µM | [17] 6.62 µM

CCc1c2c(nc3ccc(O)cc13)-c1cc3c(c(=O)n1C2)COC(=O)[C@]3(O)CC
active: [1] 0.59 µM | [2] 0.0372 µM | [3] 0.187 µM | [4] 0.0118 µM | [5] 0.187 µM | [6] 1.66 µM | [7] 0.743 µM | [8] 0.132 µM | [9] 0.332 µM | [10] 0.166 µM | [11] 0.526 µM | [12] 0.0372 µM | [13] 0.001 µM | [19] 0.332 µM | [14] 0.0469 µM | [20] 0.0662 µM | [15] 0.0059 µM | [16] 0.0662 µM | [17] 0.187 µM | [18] 0.118 µM

CC(C)c1cnn2c(NCc3ccccc3)cc(N[C@@H](CO)[C@H](O)CO)nc12
active: [1] 0.264 µM | [2] 0.166 µM | [3] 0.235 µM | [4] 0.118 µM | [5] 0.264 µM | [6] 0.148 µM | [7] 0.296 µM | [8] 0.166 µM | [9] 0.0833 µM | [10] 0.148 µM | [11] 0.235 µM | [13] 0.166 µM | [19] 0.132 µM | [14] 0.296 µM | [20] 0.235 µM | [15] 0.209 µM | [16] 0.332 µM | [17] 0.372 µM | [18] 0.235 µM
